# Out of some 320,000 compounds screened, about 2,100 (0.66%) were called active. Another 53% or so got no clear call; they are omitted. Calls come from the whole dose curve; as a rule, active = well fitted inhibition curve with a large enough effect in the signal ratio, with a control signal flat (not every such curve was filed as active); inconclusive = small, poorly fitted or top-dose-only effect, or effect the other way, or a change in a side signal; inactive = flat fitted curve, though single readings scatter; the % refers to the signal ratio. The full list was thinned out, with actives kept by preference.
# Experiment: qHTS Assay for Lipid Storage Modulators in Drosophila S3 Cells;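 for cell number change: cells counted by Cell Tracker Red CMTPX staining in the red channel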; for lipid storage change, negative = inhibition: % is set by controls: 0 for no effect and ±100 for the full control effect
# Settings: BODIPY lipid droplet fluorescence, 18-24 h, cells fed with added oleic acid; cell number change: measured here: cell count max response; series mostly up to 46.1 µM; lipid storage change, negative = inhibition: at the top concentration
# Method in brief: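 Drosophila S3 cells got compounds at several concentrations plus oleic acid (400 uM solution). Laser-scanning cytometry with 488 nm excitation read lipid droplets at 500-530 nm and cells at 575-640 nm. Percent activity was relative to 20 uM Triacsin C.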
# Potency is the fitted concentration of half-maximal effect.
SMILES,Potency,cell number change [%],"lipid storage change, negative = inhibition",outcome
CC(NC(=O)CN1c2cccc3cccc(c23)S1(=O)=O)c1ccc(S(N)(=O)=O)cc1 (centres undefined),–,20.8,24.5% (inactive),–
Cc1ccc(N(CC(=O)NC2CCCCC2C)S(=O)(=O)c2c(C)nn(C)c2C)cc1 (centres undefined),25.9 µM (active),-1.91,–,–
COc1ccc(S(=O)(=O)N2CCN(CC(=O)NCCc3cccs3)CC2)cc1,–,-24.5,1.97% (inactive),–
COc1ccccc1N1CCN(C(=O)c2sc3nc4n(c(=O)c3c2C)CCC4)CC1,–,-21.5,-15.3% (inactive),–
O=C(CN(C(=O)c1csnn1)c1cccc(F)c1)NCc1ccc2c(c1)OCO2,–,8.12,4.68% (inactive),–
COC(=O)c1sccc1N/N=C/c1cccc(Oc2ccccc2)c1,–,-12.1,10.2% (inactive),–
N#C/C(=C\c1ccc(-c2ccccc2)cc1)c1nc(-c2ccco2)cs1,–,1.16,-6.6% (inactive),–
O=C(NCCc1ccc(F)cc1)Nc1ccc([N+](=O)[O-])cc1,13 µM (active),18.2,–,–
Cc1ccc(-c2ccc3nnc(SCC(=O)NCC4CCCO4)n3n2)cc1 (centres undefined),–,7.62,-0.391% (inactive),–
Cc1cc(C)cc(N2CC(C(=O)Nc3cc(C)on3)CC2=O)c1 (centres undefined),–,-8.97,-6.62% (inactive),–
CC(C)C(=O)Nc1nc(-c2ccc(S(=O)(=O)N3CCOCC3)cc2)cs1,5.17 µM (active),-31.7,–,–
COc1cccc(NC(=O)CN(C)C(=O)c2ccc(S(=O)(=O)Nc3ccccc3C)cc2)c1,–,-4.07,0.588% (inactive),–
CC(C)(C)c1cc(OC(=O)c2ccncc2)ccc1O,–,-10.2,–,inactive
Cc1nc(SCC(O)CCl)c([N+](=O)[O-])[nH]1 (centres undefined),–,21.1,-0.122% (inactive),–
O=C(COC(=O)c1ccc(NS(=O)(=O)c2ccc(F)c(F)c2)cc1)NCC1CCCO1 (centres undefined),–,10.2,9.43% (inactive),–
CC(CNC(=O)CCC(=O)N1CCOc2ccccc21)c1ccccc1 (centres undefined),–,5.19,-12.8% (inactive),–
COc1ccc(-c2nc(SC(C)C(=O)NC3CC3)n[nH]2)cc1 (centres undefined),1.84 µM (active),-10,–,–
C[C@H](NC(=O)C1CCN(S(=O)(=O)c2ccccc2)CC1)C(=O)NCc1ccc(F)cc1,–,–,25.5% (inactive),–
Cc1ccc(S(=O)(=O)N(C)C)cc1NS(=O)(=O)c1ccc(Cl)s1,6.51 µM (active),0.163,–,–
COCCCn1c(=O)c2sccc2n2c(CCCC(=O)NCC3CCCO3)nnc12 (centres undefined),18.4 µM (active),11.8,–,–

SMILES,Potency,cell number change [%],"lipid storage change, negative = inhibition",outcome
O=C(c1ccc(N2CCN(C(=O)c3ccccc3)CC2)cc1)c1cccc(F)c1,2.06 µM (active),0.901,–,–
COc1cc(NS(=O)(=O)c2ccc(NC(=S)NC(=O)c3ccco3)cc2)nc(OC)n1,–,-18.5,-13.8% (inactive),–
CN(Cc1ccccc1)CC(O)COc1ccc(CNCCOc2cccnc2)cc1 (centres undefined),–,3.58,9.6% (inactive),–
COc1ccc(S(N)(=O)=O)cc1-c1nnc2c3ccccc3c(C)nn12,–,-15.7,-0.656% (inactive),–
COCC(C)NC(=O)COc1ccc(Cl)cc1Cl (centres undefined),–,14.4,8.5% (inactive),–
CC(=O)Nc1nnc(S(=O)(=O)N2CCN(c3ccc([N+](=O)[O-])cc3Cl)CC2)s1,–,-24.2,–,inactive
Cc1csc(NC(=O)CCC(=O)N(CC(=O)NC2CCCC2)Cc2ccco2)n1,–,5.63,8.55% (inactive),–
Cc1cccc(N(C)S(=O)(=O)c2cc3c(cc2C)n(C)c(=O)c(=O)n3C)c1,13 µM (active),-12.7,–,–
COc1ccc(CNC(=O)CSc2n[nH]c(N)n2)cc1,–,2.63,–,inactive
COc1ccc(C2CC(c3ccccc3)=NN2C(=O)COC(=O)c2cccnc2)cc1 (centres undefined),–,-20.7,-12% (inactive),–
Cn1cnnc1Sc1nc2c(c(=O)n(C)c(=O)n2C)n1Cc1ccccc1Cl,–,16.5,3.49% (inactive),–
COc1ccc(C(=O)NCCc2c[nH]c3ccccc23)cc1OC,–,-1.75,18% (inactive),–
COc1cc(/C=N/NS(=O)(=O)c2ccccc2)ccc1OS(=O)(=O)c1ccc(C)cc1,–,20.6,8.09% (inactive),–
COc1ccc(CCC(=O)Nc2cccc(S(=O)(=O)N(C)C)c2)cc1OC,–,15.7,-18.4% (inactive),–
Nc1ccccc1C(=O)NNc1c2ccccc2nc2ccccc12,–,-7.95,-6.09% (inactive),–
CCOC(=O)N1CCN(C(=O)c2ccc3nc(N4CCCCC4)sc3c2)CC1,–,-1.93,–,inactive
CNCC(=O)N1CCN(c2ncc(C(F)(F)F)cc2Cl)CC1,–,-11.3,4.67% (inactive),–
O=C(CCc1nnc2n(CCc3ccccc3)c(=O)c3ccccc3n12)NCCCN1CCCCC1,–,-8.94,–,inactive
O=C(Nc1ccc(N2CCOCC2)cc1)C1CCCN(S(=O)(=O)c2cccc(C(F)(F)F)c2)C1 (centres undefined),–,2.4,9.49% (inactive),–
CCOc1ccc(CNC2CCCCCCC2)cc1OC,–,-6.56,-10.8% (inactive),–

SMILES,Potency,cell number change [%],"lipid storage change, negative = inhibition",outcome
c1ccc2c(N3CCCCC3)nnc(N3CCCCC3)c2c1,23.1 µM (active),9,–,–
O=C(CNc1cccc2ccccc12)N/N=C/c1ccc([N+](=O)[O-])cc1,–,-4.75,–,inactive
CCCOc1ccc(C(C)=O)cc1CC(C(=O)OCC)C(=O)OCC,–,1.14,0.302% (inactive),–
Cc1ccc(NC(=O)COC(=O)CSC(=S)N2CCOCC2)cc1C,–,1.5,5.57% (inactive),–
COC(=O)c1c(NC(=O)c2ccco2)sc2c1CCC2,–,3.65,0.361% (inactive),–
CCCc1cc(C(=O)Nc2cccc([N+](=O)[O-])c2)cs1,20 µM (active),24.5,–,–
COc1cccc(CNC(=O)CCC(=O)N2Cc3cccc(OC)c3Oc3ncccc32)c1OC,–,–,-20.7% (inactive),–
N#C/C(=C/c1ccc(-c2ccccc2)o1)c1nc(-c2cccs2)cs1,5.8 µM (active),20.9,–,–
CCn1c(SCC(=O)NC2CC2)nnc1C(C)Oc1ccccc1 (centres undefined),–,–,–,inactive
O=C(NNc1nc2c(F)cc(F)cc2s1)c1ccccc1,–,6.06,21.3% [at 9.22 µM] (inactive),–
O=C(Nc1cccc(O)c1)C(=O)Nc1ccccn1,–,0.58,16% (inactive),–
COc1ccc(C(=O)NCc2nnc(SCC(=O)Nc3cccc(C(F)(F)F)c3)o2)cc1OC,–,0.944,-16.5% (inactive),–
CCc1ccccc1N1CCN(S(=O)(=O)c2cc(OC)ccc2OC)CC1,–,–,–,inactive
CC(=O)Nc1cccc(C(=O)Nc2cccc3ncccc23)c1,–,-6.58,34.5% (inactive),–
COc1cc(S(=O)(=O)N2CCOCC2)ccc1NC(=O)COC(=O)c1ccccn1,–,9.96,-3.84% (inactive),–
O=c1[nH]c2ccccc2nc1Cc1ccccc1,–,-29.6,10.2% (inactive),–
O=C(CSc1nc2ccccc2[nH]1)N1c2ccccc2Sc2ccccc21,16.4 µM (active),-14,–,–
O=C1C(Cl)=C(Nc2ccccc2)C(=O)c2ccccc21,–,-30.2,-20.8% (inactive),–
Cc1ccc(S(=O)(=O)N2CCC(=O)N(CCOCc3ccccc3C)CC2)cc1,–,-1.04,27.7% (inactive),–

# From PubChem BioAssay AID2685 (National Center for Advancing Translational Sciences (NCATS), 2010)
